The supplement of paper PMC10338343
± gives the standard deviation.

system: EfPiwi piRISC loaded with piRNA #1 (26 nt); assay: pre-steady-state target cleavage rate (min^-1); auxiliary factor: 500 nM Ephydatia muelleri Gtsf1; guide: piRNA #1 5'p-UGAGGUAGUAGGUUGUAUAGUAUCCA; MIWI and MILI are mouse PIWI proteins and EfPiwi is from a freshwater sponge; tags in brackets are library labels; higher = faster piRNA-guided slicing of the target
Procedure, shortened: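 Sequencing of uncleaved targets, normalised to depth and to weakly complementary targets, was the readout of this Cleave-'n-Seq assay. A transcribed, DNA-blocked target RNA library (0.1 nM) was mixed with 1 nM active affinity-purified piRISC carrying one synthetic guide, with or without 500 nM GTSF1 partner protein, in HEPES–potassium acetate buffer at 33 °C for 0–8 or 0–960 min. Three trials were pooled, k3 was capped at 0.0001 min^-1, and a burst-and-steady-state fit gave the pre-steady-state cleavage rate.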

Sequence	pre-steady-state target cleavage rate
GGAGAGGAUACUAUACAACCUACUACCGCA	0.00593 ± 0.0021
GGAGAGGAUACUAUACAUCCUACAACCUCA	0.00339 ± 0.0022
GGAGACGAUAUCUAUACAACCUACUACCUCA	0.00603 ± 0.0041
GGAGACGAUACUAUACAACGUACUAGCUCA	0.00363 ± 0.0015
GGAGAGGAUACUAUACCAACCUACUACCUCA	0.00837 ± 0.0039
GGAGACGAUACUUUACAACCUACUUCCUCA	0.00221 ± 0.002
GGAGACGAUAGUAUACAACCUACUACCUGA	0.0032 ± 0.0023
GGAGACCAUACUAUACAACCAACUUCCUCA	0.00509 ± 0.0046
GGAGUAGGAUACUAUACAACCUACUACCUCA	0.0546 ± 0.019
GGAGAGGAUACUAUACAACCAUCUACCUCA	0.0052 ± 0.002
GGAGAGGAAACUAUACAACCUACUACCACA	0.00262 ± 0.0018
GGAGACCUAUCUAUACAACCUACUACCCCA	0.00444 ± 0.0032
GGAGAGGAUACUAUACAACCUCCUACCUCA	0.0065 ± 0.0026
GGAGUGGAUACUACUACAACCUACUACCUCA	0.114 ± 0.038
GGAGACGAUACUAUACUACCUACUACCUCA	0.00925 ± 0.0032
GGAGUGGAUACUAUACAAACUACUACCUCA	0.0127 ± 0.0051
GGAGAGGGUACUAUACAACCUACUACCUCA	0.0162 ± 0.0072
GGAGACCUUACUAUAUAACCUACUACCUCA	0.00964 ± 0.005
GGAGACCAGUACUAUACAACCUACUACCUCA	0.0152 ± 0.0063
GGAGAGGAUACUAUACAAGGUACUACCUCA	0.00404 ± 0.0023

Sequence	pre-steady-state target cleavage rate
GGAGACCAUACUAUACAACAUACUACCUCA	0.00326 ± 0.0021
GGAGACCUUACUACACAACCUACUACCUCA	0.00432 ± 0.0039
GGAGACGAUACUAUACAACCGACUACCUCA	0.00284 ± 0.002
GGAGUGGAUAGUAUACAACCUUCUACCUCA	0.00338 ± 0.0021
GGAGAGGAUCACUAUACAACCUACUACCUCA	0.00867 ± 0.0051
GGAGAGGUUACUAUACAACCUACUACGUCA	0.00435 ± 0.0016
GGAGACCAUACUAUUCAAGCUACUACCUCA	0.00339 ± 0.0032
GGAGACCAUACUAUACGACCUACUACCUCA	0.0094 ± 0.0037
GGAGUGGAUACUAUACAACGUACUACCUCA	0.00682 ± 0.0022
GGAGACGAUACUAUACAACCUACUUGCUCA	0.00371 ± 0.0014
GGAGACCUUACUAUACAACGUACUACCUCA	0.00318 ± 0.0019
GGAGACCUUACUAUACAUCCUACUACCUGA	0.00345 ± 0.0024
GGAGACGAUCACUAUACAACCUACUACCUCA	0.0768 ± 0.029
GGAGACGAUACUAAUCAACCUACUACCUCA	0.0059 ± 0.0033
GGAGACGAUAGUAUACAUCCUACUACCUCA	0.00323 ± 0.0026
GGAGACGAUACUAUACAACCUGACUACCUCA	0.00426 ± 0.0019
GGAGACCAUACUAUACUACCUACUACCACA	0.0069 ± 0.0053
GGAGUGGAUACUAUACAACCAACUACCUCA	0.00568 ± 0.002
GGAGACCUUACAUUACAACCUACUACCUCA	0.00334 ± 0.0033
GGAGACGAUACAUAUACAACCUACUACCUCA	0.00804 ± 0.0033
